Unmarked numbers belong to inactive results. Entries that show only a call come without a potency. Activity calls are given as the source filed them. The call rests on the fitted dose curve; in most records, active means well fitted curve in the direction sought with a large enough effect in the signal ratio in the repeat runs (not every such curve was filed as active); inconclusive means weak or mixed curves, or effect the other way; inactive means no such curve, though single readings can be large or run the other way; the % refers to the signal ratio.
target: Estrogen receptor (Homo sapiens) (UniProt P03372); experiment: qHTS assay to identify small molecule antagonists of the estrogen receptor alpha (ER-alpha) signaling pathway (AID 743069); details: HEK293 ER-alpha-UAS-bla, beta-lactamase ratio, antagonist mode; series mostly up to 69.4 µM
How it was run: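 In this cell-based reporter format, GripTite HEK293 cells harbouring ER-alpha-UAS-bla were grown overnight with 2% charcoal-stripped FBS, dosed with DMSO-dissolved compounds, then challenged with 17beta-estradiol. After 18 hr at 37C, beta-lactamase activity was detected by FRET fluorescence.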
Potency means the concentration at half of the fitted maximal effect.

Estrogen receptor (Homo sapiens), sequence (P03372 whole entry, looked up): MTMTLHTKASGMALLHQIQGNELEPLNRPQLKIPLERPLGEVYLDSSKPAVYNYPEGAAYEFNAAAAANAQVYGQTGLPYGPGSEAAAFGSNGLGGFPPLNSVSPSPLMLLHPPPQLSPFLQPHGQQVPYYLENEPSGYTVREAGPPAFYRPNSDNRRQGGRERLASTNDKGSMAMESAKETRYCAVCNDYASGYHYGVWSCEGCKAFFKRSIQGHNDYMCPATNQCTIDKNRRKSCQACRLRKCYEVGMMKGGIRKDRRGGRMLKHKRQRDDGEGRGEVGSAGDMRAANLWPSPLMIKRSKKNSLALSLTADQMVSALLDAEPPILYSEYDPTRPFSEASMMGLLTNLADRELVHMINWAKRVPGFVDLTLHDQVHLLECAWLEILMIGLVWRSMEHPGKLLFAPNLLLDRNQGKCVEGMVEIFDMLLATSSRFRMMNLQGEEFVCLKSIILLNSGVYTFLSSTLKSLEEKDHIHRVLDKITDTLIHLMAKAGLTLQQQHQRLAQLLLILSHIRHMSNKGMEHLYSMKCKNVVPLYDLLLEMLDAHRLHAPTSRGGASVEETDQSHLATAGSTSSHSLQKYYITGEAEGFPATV

Which Potency does the source give for `CCC(=O)Oc1ccc(/C(CC)=C(\CC)c2ccc(OC(=O)CC)cc2)cc1` here?
Its Potency is 54.9 µM [inconclusive] (active).

How did the Potency turn out when `Cc1cc(O)c(C(C)C)cc1Cl` was run?
Its Potency is “inactive”.

`CCCOC(=O)c1ccc(C(=O)OCCC)nc1` was tested. Which Potency did it give?
Its Potency is “inactive”.

With `COCC(O)CO` (stereo not given) as the compound, how does the Potency read?
Its Potency is “inactive”.

`OC/C(Br)=C(\Br)CO` was tested. Which Potency did it give?
Its Potency is “inactive”.

With `O=C1OCCN1/N=C/c1ccc([N+](=O)[O-])o1` as the compound, how does the Potency read?
Its Potency is “inactive”.

How did the Potency turn out when `CCC(Cc1ccccc1)(C(=O)c1ccc(N2CCOCC2)cc1)N(C)C` (stereo not given) was run?
Its Potency is “inactive”.

With `Cc1cc(C(=C2C=CC(=Nc3ccc(S(=O)(=O)O)cc3S(=O)(=O)O)C=C2)c2ccc(Nc3ccc(S(=O)(=O)O)cc3)cc2)ccc1N` as the compound, how does the Potency read?
The Potency was “inactive”.

With `C1COCO1` as the compound, how does the Potency read?
The Potency was “inactive”.

How did the Potency turn out when `NC(=O)Nc1ccc(Cl)cc1` was run?
Its Potency is “inactive”.

Which Potency does the source give for `CCOC(=O)/C=C/C(=O)O` here?
The Potency was “inactive”.

With `CN1C(=O)CC(C)(c2ccccc2)C1=O` (stereo not given) as the compound, how does the Potency read?
The Potency was “inactive”.

How did the Potency turn out when `ON(Cc1ccccc1)Cc1ccccc1` was run?
Its Potency is “inactive”.

For `Nc1ccc(S(=O)(=O)O)c(N)c1`, which Potency is on record?
The Potency was “inactive”.

`CNC(=O)N(c1ccccc1)c1ccccc1` was tested. Which Potency did it give?
Its Potency is “inactive”.

With `CCC(C(=O)OCCN(CC)CC)c1ccccc1` (stereo not given) as the compound, how does the Potency read?
Its Potency is “inactive”.

With `O=C(O)C(Cc1cc(I)c(O)c(I)c1)c1ccccc1` (stereo not given) as the compound, how does the Potency read?
The Potency was “inactive”.

For `[O]=[Bi]`, which activity, negative = inhibition is on record?
The activity, negative = inhibition was -6.92% [at 6.71 µM].

How did the Potency turn out when `CCCOCCOCCO` was run?
Its Potency is “inactive”.

With `CC(C)=CC=O` as the compound, how does the Potency read?
Its Potency is “inactive”.

With `O=C(NCCCN1CCOCC1)c1ccc(Cl)cc1` as the compound, how does the Potency read?
The Potency was “inactive”.

`CC1(C)O[C@@H]2C[C@H]3[C@@H]4CCC5=CC(=O)C=C[C@]5(C)[C@H]4[C@@H](O)C[C@]3(C)[C@]2(C(=O)CO)O1` was tested. Which Potency did it give?
Its Potency is “inactive”.

`CCN(CC)CCNC(=O)c1ccc(NC(C)=O)cc1` was tested. Which Potency did it give?
The Potency was “inactive”.

How did the Potency turn out when `O=[N+]([O-])c1cccc(S(=O)(=O)NCCNS(=O)(=O)c2cccc([N+](=O)[O-])c2)c1` was run?
Its Potency is “inactive”.

How did the Potency turn out when `O=S(=O)(c1ccccc1)c1ccc(Cl)cc1` was run?
The Potency was “inactive”.

For `CO[C@H]1C=CO[C@@]2(C)Oc3c(C)c(O)c4c(O)c(c5c(c4c3C2=O)=NC2(CCN(CC(C)C)CC2)N=5)NC(=O)/C(C)=C\C=C/[C@H](C)[C@H](O)[C@@H](C)[C@@H](O)[C@@H](C)[C@H](OC(C)=O)[C@@H]1C`, which Potency is on record?
The Potency was “inactive”.

For `CC(=O)OCC(=O)[C@H]1CC[C@H]2[C@@H]3CCC4=CC(=O)CC[C@]4(C)[C@H]3CC[C@]12C`, which Potency is on record?
The Potency was “inactive”.

For `COc1cc2[nH]c(=O)[nH]c(=O)c2cc1OC`, which Potency is on record?
The Potency was “inactive”.

`CC(CCc1ccc2c(c1)OCO2)NN` (stereo not given) was tested. Which Potency did it give?
The Potency was “inactive”.

With `CC1CN(c2cc3c(cc2F)c(=O)c(C(=O)O)cn3-c2ccc(F)cc2F)CCN1` (stereo not given) as the compound, how does the Potency read?
The Potency was “inactive”.

Which Potency does the source give for `CC(=O)Nc1ccccc1C` here?
Its Potency is “inactive”.

How did the Potency turn out when `CCOC(=N)CC(=O)OCC` was run?
The Potency was “inactive”.

For `Nc1ccc(S(=O)(=O)O)cc1`, which Potency is on record?
The Potency was “inactive”.

How did the Potency turn out when `CC1=C(C=O)C(C)(C)CCC1` was run?
Its Potency is “inactive”.

Which Potency does the source give for `COC(OC)(C(=O)c1ccccc1)c1ccccc1` here?
Its Potency is “inactive”.
